The nature of experiment [1]: qHTS assay to identify small molecule antagonists of the estrogen related receptor (ERR) signaling pathway from Tox21 library - cell viability counter screen (AID 1224834). Also: nearly all actives have a fitted effect of over 30% in size. In outline:
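ERR reporter cells were plated 6 h before compound addition, then exposed to test compounds in DMSO for 17.5 h at 37 C. Viability was read as CellTiter-Fluor fluorescence after a 30-minute incubation at 37 C.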

Experiment [2] deals with Luciferin 4-monooxygenase (Photinus pyralis) (UniProt P08659). Nature of the experiment: qHTS assay to identify small molecule inhibitors of firefly luciferase (AID 1224835). Also: nearly all actives have a fitted effect of over 25% in size. Also: potency is read from the fitted curve at half-maximal effect. In outline:
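Biochemical qHTS: compounds run as interplate titrations against purified firefly enzyme, with D-luciferin and ATP each at its KM concentration. Light output recorded by CCD imaging.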
A general note: qHTS replaces the single test concentration by a dilution series.

The nature of experiment [3]: qHTS assay to identify small molecule agonists of the constitutive androstane receptor (CAR) signaling pathway - cell viability counter screen (AID 1224836). Also: series mostly up to about 92 µM; nearly all actives have a fitted effect of over 45% in size. Put shortly:
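Cells were seeded and incubated 4 hrs. Compounds were added across 15 concentrations together with PK11195 at 0.75 uM final. Plates were incubated 23 hrs at 37 C. CellTiter-Fluor was added and fluorescence measured.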

The target in experiment [4] is Nuclear receptor subfamily 1 group I member 3 (Homo sapiens) (UniProt Q14994). Nature of the experiment: qHTS assay to identify small molecule antagonists of the constitutive androstane receptor (CAR) signaling pathway (AID 1224838). Also: nearly all actives have a fitted effect of over 40% in size. Put shortly:
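HepG2 cells stably co-transfected with hCAR and a CYP2B6-2.2kb luciferase reporter were seeded 4 h before compound addition at 15 concentrations. Cells were stimulated with 50 nM CITCO (final) for 24 h at 37 C; luciferase luminescence was then read.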

The target is the same in experiment [5]. The experiment in a line: qHTS assay to identify small molecule agonists of the constitutive androstane receptor (CAR) signaling pathway (AID 1224839).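 Also: HepG2 cells stably carrying human CAR and a CYP2B6 luciferase reporter; series mostly up to about 92 µM; nearly all actives have a fitted effect of over 15% in size.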 Put shortly:
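Cells were plated and incubated 4 hrs, then dosed with compounds at 15 concentrations. PK11195 was added to 0.75 uM final. After 24 hrs at 37 C, luciferase luminescence was measured.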

Experiment [6] can be described thus: qHTS assay to identify small molecule antagonists of the estrogen related receptor signaling pathway with the pleiotropic PPARgamma coactivator (PGC) from Tox21 10K library - cell viability counter screen (AID 1224840; active = well fitted cell-killing curve with a large enough effect in the repeat runs, not every such curve was filed as active; also: nearly all actives have a fitted effect of over 40% in size). Put shortly:
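PGC/ERR cells were seeded at 2,000 cells/well and left 6 hours at 37 C/5% CO2 before pin-tool addition of compounds in DMSO. After 17.5 hours at 37 C, CellTiter-Fluor was added and fluorescence read 30 minutes later.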

Experiment [7] in a line: qHTS assay to identify small molecule agonists of the hypoxia (HIF-1) signaling pathway - cell viability counter screen (AID 1224844; calls by dose curve; also: nearly all actives have a fitted effect of over 50% in size). Put shortly: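 HRE-bla ME-180 cells in medium with 0.5% dialyzed FBS were preincubated 5 hrs at 37C, exposed to compounds for 17 hrs, then viability was read as CellTiter-Glo luminescence after 30 min at room temperature, in the reporter wells.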

Experiment [8] is described as follows: qHTS assay to identify small molecule agonists of H2AX (AID 1224845; active = well fitted activation curve with a large enough effect in the signal ratio in the repeat runs, not every such curve was filed as active; the % refers to the signal ratio). In outline: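 Wild-type CHO-K1 cells, plated overnight, exposed 3hr at 37C to 15 concentrations (0.76% DMSO final). Lysed, then HTRF anti-pH2AX (S139) cryptate and anti-H2AX-d2 antibodies, 24 hr room temperature; 665/620 nm emission read.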
Experiment [9] can be described thus: qHTS assay to identify small molecule agonists of H2AX - cell viability counter screen (AID 1224847; calls by dose curve; also: top concentration of the series differs between compounds; nearly all actives have a fitted effect of over 30% in size). In outline: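 Cytotoxicity counter screen in wild-type CHO-K1 cells: a 3 hr compound treatment at 37C across 15 concentrations, followed by CellTiter-Glo luminescence to gauge viable cells.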
A short description of experiment [10]: qHTS RealTime-Glo MT Cell Viability Assay in HepG2 cells - 24 hour (AID 1224867). Also: nearly all actives have a fitted effect of over 50% in size. Put shortly: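 Viability was tracked continuously by NanoLuc luminescence from prosubstrate reduced by living HepG2 cells, at successive time points over 40 h of compound exposure. Cells with reagent were preincubated 5 h at 37 °C before compound addition.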
The nature of experiment [11]: qHTS RealTime-Glo MT Cell Viability Assay in HEK293 cells - 32 hour (AID 1224868). Also: top concentration of the series differs between compounds; nearly all actives have a fitted effect of over 50% in size. In outline:
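Viability tracked continuously by luminescence as live cells reduce a prosubstrate for NanoLuc; HEK293 cells preincubated 5 h, compound-treated at 37 C, and read at 0, 8, 16, 24, 32 and 40 h.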

Experiment [12] in a line: A CellTox Green Cytotoxicity Assay to monitor cytotoxicity in HEK293 cells - 0 hour (AID 1224869). Also: nearly all actives have a fitted effect of over 50% in size. Put shortly: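 HEK293 cells premixed with CellTox Green dye were seeded at 600 cells/well and left 5 h at 37 C/5% CO2 before pin transfer of 23 nL compound in DMSO. Fluorescence from dye bound to dead-cell DNA was read during 40 h treatment.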
The nature of experiment [13]: qHTS RealTime-Glo MT Cell Viability Assay in HepG2 cells - 40 hour (AID 1224870). Also: nearly all actives have a fitted effect of over 50% in size. Put shortly: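 HepG2 cells (600/well) mixed with RealTime-Glo MT reagent, settled 5 h at 37 C/5% CO2 before compound addition. Nonlytic NanoLuc luminescence from viable-cell prosubstrate reduction read repeatedly during 40 h treatment at 37 C.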
Experiment [14] in a line: qHTS assay to identify small molecule antagonists of the constitutive androstane receptor (CAR) signaling pathway - cell viability counter screen (AID 1224837). Also: series mostly up to about 92 µM; nearly all actives have a fitted effect of over 45% in size. In outline:
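HepG2 cells stably expressing hCAR and a CYP2B6-2.2kb reporter were plated and pre-incubated 4 hr at 37 C/5% CO2, then given compounds at 15 concentrations plus 50 nM CITCO (final). After 23 hr, viability was read by CellTiter-Fluor fluorescence.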

Experiment [15] can be described thus: qHTS assay to identify small molecule agonists of the hypoxia (HIF-1) signaling pathway (AID 1224846; active = well fitted activation curve with a large enough effect in the signal ratio in the repeat runs, not every such curve was filed as active; the % refers to the signal ratio). Put shortly:
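HRE-bla ME-180 cells (beta-lactamase reporter under hypoxia response element) were plated at 2,000 cells/well in medium with 0.5% dialyzed FBS, rested 5 hrs, then given compounds in DMSO for 17 hrs at 37C, 5% CO2. Reporter induction was read with CCF4-AM FRET substrate.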

The nature of experiment [16]: qHTS assay to identify small molecule antagonists of the estrogen related receptor signaling pathway with the pleiotropic PPARgamma coactivator (PGC) from Tox21 10K library (AID 1224841; call rule not given here). In outline: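 PGC/ERR reporter cells were seeded at 2,000 cells/well and held 6 hours at 37 C/5% CO2 before pin-tool addition of compounds in DMSO. After 18 hours at 37 C, One-Glo was added and luminescence read after 30 minutes at room temperature.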

Experiment [17] is described as follows: qHTS assay to identify small molecule agonists of the estrogen related receptor signaling pathway with the pleiotropic PPARgamma coactivator (PGC) from Tox21 10K library (AID 1224842). Also: nearly all actives have a fitted effect of over 15% in size. Put shortly:
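PGC/ERR reporter cell line, 2,000 cells per well, incubated 6 h at 37 C before 23 nL compound in DMSO was added. After 18 h at 37 C, One-Glo luminescence read following 30 min at room temperature.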

A short description of experiment [18]: qHTS assay to identify small molecule antagonists of the estrogen related receptor (ERR) signaling pathway from Tox21 library (AID 1224848). Also: nearly all actives have a fitted effect of over 50% in size. Put shortly:
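Luminescent reporter read-out (ONE-Glo) from NTP's ERR cell line after 18 h treatment at 37 C with DMSO-dissolved Tox21 compounds; cells pre-plated 6 h beforehand at 2,000 per well.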

Experiment [19] in a line: qHTS assay to identify small molecule agonists of the estrogen related receptor (ERR) signaling pathway from Tox21 library (AID 1224849; calls by dose curve; also: nearly all actives have a fitted effect of over 15% in size). Put shortly:
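ERR reporter cell line (NTP) seeded, rested 6 h at 37 C/5% CO2, then pinned with Tox21 compounds in DMSO. After 18 h at 37 C, ONE-Glo luciferase luminescence was read following 30 min at room temperature.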

Unmarked numbers belong to inactive results. Records with an inconclusive call do not appear. Calls of active or inactive are those of the source. Unless noted, calls follow the shape of the dose curve; as a rule, active = well fitted curve in the direction sought with a large enough effect in the repeat runs; inconclusive = weak or mixed curves; inactive = no such curve, though single readings can be large; an effect the other way counts as inactive or inconclusive.

Sequence of Luciferin 4-monooxygenase (Photinus pyralis) (P08659 whole entry, looked up): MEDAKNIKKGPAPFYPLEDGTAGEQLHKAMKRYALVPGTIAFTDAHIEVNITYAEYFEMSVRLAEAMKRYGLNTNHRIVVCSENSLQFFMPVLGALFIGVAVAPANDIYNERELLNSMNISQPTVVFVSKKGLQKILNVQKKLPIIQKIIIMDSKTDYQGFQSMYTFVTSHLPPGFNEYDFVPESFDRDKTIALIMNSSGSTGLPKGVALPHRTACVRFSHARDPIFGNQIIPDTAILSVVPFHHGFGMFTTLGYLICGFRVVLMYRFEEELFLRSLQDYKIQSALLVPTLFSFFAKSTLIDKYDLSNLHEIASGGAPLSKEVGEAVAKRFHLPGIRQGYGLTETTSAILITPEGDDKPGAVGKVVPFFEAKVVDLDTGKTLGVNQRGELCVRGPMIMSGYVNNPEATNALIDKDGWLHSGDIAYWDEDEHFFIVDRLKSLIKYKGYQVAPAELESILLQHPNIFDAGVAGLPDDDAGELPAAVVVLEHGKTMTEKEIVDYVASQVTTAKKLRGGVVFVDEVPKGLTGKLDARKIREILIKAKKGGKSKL
Sequence of Nuclear receptor subfamily 1 group I member 3 (Homo sapiens) (Q14994 whole entry, looked up): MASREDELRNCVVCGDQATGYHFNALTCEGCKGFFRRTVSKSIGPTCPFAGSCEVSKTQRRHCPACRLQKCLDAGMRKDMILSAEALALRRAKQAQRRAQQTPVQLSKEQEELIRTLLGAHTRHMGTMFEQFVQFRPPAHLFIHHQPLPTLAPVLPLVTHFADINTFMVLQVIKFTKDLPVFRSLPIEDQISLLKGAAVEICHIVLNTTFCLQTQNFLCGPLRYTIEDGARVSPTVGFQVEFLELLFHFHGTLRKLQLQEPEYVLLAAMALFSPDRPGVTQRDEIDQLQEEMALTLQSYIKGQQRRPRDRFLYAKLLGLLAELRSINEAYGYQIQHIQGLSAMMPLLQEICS

Take `COc1cc(-c2ccc(=O)[nH]n2)ccc1OC(F)F`: the Potency result in experiment [1], in [2], in experiment [4], in experiment [5], in experiment [7] and in [8] was “inactive” throughout. The Potency entry in [11] and in experiment [13] was “inactive” in each case. Besides, the molecule was called inactive in experiment [3], in experiment [6], in experiment [9], in [10] and in experiment [12].

Consider `CC(=O)NC(=O)c1ccccc1O`, for which the Potency result in experiment [1], in experiment [2], in experiment [7], in experiment [8], in [11] and in experiment [13] was “inactive” each time. The call in experiment [3], in experiment [14], in [6], in experiment [15], in [9] and in experiment [10] was inactive. Besides, in experiment [12], the result was inactive.

For the molecule `Cc1ccc(C(=O)c2ccc(CC(=O)O)n2C)cc1`, the Potency entry in experiment [1], in experiment [4], in [5], in experiment [16], in experiment [17] and in experiment [7] was “inactive” each time. In addition, the Potency entry in [8], in [18], in experiment [11] and in [13] was “inactive” throughout. For the same molecule, in experiment [2], the Potency was 15.5 µM (active). Also, the molecule was called inactive in experiment [3], in [6], in experiment [9], in [19], in experiment [10] and in experiment [12].

Turning to `NC(=O)NC1N=C([O][Al])NC1=O` (centres undefined), the Potency entry in [1], in experiment [2], in experiment [7], in experiment [8], in experiment [11] and in experiment [13] was “inactive” throughout. In addition, the call in [3], in experiment [14], in experiment [6], in experiment [15], in experiment [9] and in experiment [10] was inactive. Further, the result in [12] was inactive.

In the case of `CC(=O)N[C@H]1[C@H]([C@H](O)[C@H](O)CO)OC(C(=O)O)=C[C@@H]1N=C(N)N`, the Potency entry in experiment [1], in experiment [2], in [7], in experiment [8], in [11] and in experiment [13] was “inactive” in each case. Also, the molecule was called inactive in [3], in [14], in [6], in [15], in [9] and in experiment [10]. Further, in experiment [12], the outcome was inactive.

As to `CC(C)c1ccc2ncccc2c1`, the Potency result in experiment [1], in experiment [4], in [5], in [16], in experiment [17] and in [8] was “inactive” in each case. Besides, the Potency entry in experiment [18], in experiment [11] and in experiment [13] was “inactive” throughout. The Potency in experiment [2] is 31.7 µM (active). In addition, the call in [3], in experiment [6], in [15], in experiment [9], in experiment [19] and in experiment [10] was inactive. The result in [12] was inactive.

In the case of `CC12CCC(C(=O)C1=O)C2(C)C` (centres undefined), the Potency result in [1], in experiment [2], in [7], in [8], in experiment [11] and in experiment [13] was “inactive” each time. Further, the result in experiment [3], in [14], in experiment [6], in [15], in experiment [9] and in experiment [10] was inactive. In experiment [12], the outcome was inactive.

Source of the values: PubChem BioAssay (Tox21).
